We go through 21 molecules from PubChem BioAssay (NCATS).

One assay deals with NIH3T3. The experiment in a line: qHTS assay to identify novel small-molecules to repurpose for Merkel cell carcinoma treatment (AID 1296009). Also: nearly all actives have a fitted effect of over 60% in size. The settings on record: MCC and control cell lines, CellTiter-Glo viability, 72 h; at 44.8 µM (top of the series) unless noted. In short, it runs like this:
(§1)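 After compound transfer in DMSO, plates were kept 72 hr at 37 degree celsius. Luminescent ATP signal from CellTiter-Glo served as viability measure, normalized against DMSO and no-cell controls.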

For a further assay, the system named is UISO. The assay is described as above. The settings on record: MCC and control cell lines, CellTiter-Glo viability, 72 h; series mostly up to 46 µM. In short, it runs like this: as §1
For a further assay, the system named is WaGa. Described as above. Particulars: MCC and control cell lines, CellTiter-Glo viability, 72 h; series mostly up to 46 µM. In short, it runs like this:
as §1

For the next assay, the system named is C33A. As to the kind of experiment: Primary qHTS to identify gynecologic anti-cancer compounds using libraries of approved drugs and bioactive compounds (AID 1345084). Also: nearly all actives have a fitted effect of over 55% in size. Also: potency is read from the fitted curve at half-maximal effect. Particulars: Gynecologic cancer cell panel viability, ATPlite luminescence, 48 h; series mostly up to 57.5 µM. In short, it runs like this: (§2)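 In this quantitative HTS, cell killing is estimated from loss of ATP-dependent luciferase light. Cells see five compound concentrations over a 48 h exposure.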

The next assay deals with CAOV3. The description is as above. Particulars: Gynecologic cancer cell panel viability, ATPlite luminescence, 48 h; series mostly up to 57.5 µM. In short, it runs like this: as §2
Another assay has as its system CASKI. The assay is described as above. The settings on record: Gynecologic cancer cell panel viability, ATPlite luminescence, 48 h; series mostly up to 57.5 µM. In short, it runs like this: as §2
The subject of a further assay is Es-2. Described as above. The settings on record: Gynecologic cancer cell panel viability, ATPlite luminescence, 48 h; series mostly up to 57.5 µM. In short, it runs like this: as §2
A further assay relates to HeLa. Described as above. Particulars: Gynecologic cancer cell panel viability, ATPlite luminescence, 48 h; series mostly up to 57.5 µM. In short, it runs like this: as §2
The next assay concerns Hek293T. The description is as above. The settings on record: Gynecologic cancer cell panel viability, ATPlite luminescence, 48 h, control line for the selectivity index; series mostly up to 57.5 µM. In short, it runs like this: as §2
Another assay concerns JEG-3. The description is as above. The settings on record: Gynecologic cancer cell panel viability, ATPlite luminescence, 48 h; series mostly up to 57.5 µM. In short, it runs like this:
as §2

Molecules are shown by their SMILES. Inconclusive results are not listed. Activity calls are given as the source filed them. Calls follow the shape of the dose curve; as a rule, active = well fitted curve in the direction sought with a large enough effect; inconclusive = small, poorly fitted or top-dose-only effect, or another doubt; inactive = no such curve, though single readings can be large; an effect the other way counts as inactive or inconclusive.

Consider `CSc1ccc(C(=O)c2[nH]c(=O)[nH]c2C)cc1`, for which the molecule was classed as inactive in the assay on NIH3T3. The Potency result in the assay with UISO, in the assay with WaGa, in the assay on C33A, with CAOV3, in the assay with CASKI and in the assay with Es-2 was “inactive” each time. Also, the Potency result with Hek293T and with JEG-3 was “inactive” throughout. Moreover, in the assay with HeLa, the Potency is 2000 nM (active).

As to `CC(C)NNC(=O)c1ccncc1`, the molecule was called inactive in the assay on NIH3T3. In addition, the Potency result in the assay on UISO, in the assay on WaGa, with C33A, in the assay on CAOV3, with CASKI and in the assay on Es-2 was “inactive” in each case. In addition, the Potency entry in the assay on HeLa, in the assay on Hek293T and with JEG-3 was “inactive” each time.

As for `CC(=O)OCC1=C(C(=O)O)N2C(=O)[C@@H](NC(=O)Cc3cccs3)[C@H]2SC1`, in the assay with NIH3T3, the call was inactive. Besides, the Potency entry with UISO, in the assay on WaGa, with C33A, in the assay with CAOV3, in the assay on CASKI and with Es-2 was “inactive” in each case. Moreover, the Potency entry with HeLa, in the assay with Hek293T and in the assay on JEG-3 was “inactive” in each case.

For `c1ccc2c(c1)CCCC2C1=NCCN1` (centres undefined), in the assay with NIH3T3, the result was inactive. Also, the Potency entry in the assay with UISO, in the assay with WaGa, in the assay with C33A, in the assay with CAOV3, with CASKI and in the assay with Es-2 was “inactive” each time. Also, the Potency entry in the assay on HeLa, in the assay on Hek293T and in the assay on JEG-3 was “inactive” each time.

On to `Cc1ccc(Cl)c(Nc2ccccc2C(=O)O)c1Cl`, for which the Potency entry in the assay with UISO, in the assay with WaGa, with C33A, with CAOV3, in the assay on CASKI and with Es-2 was “inactive” throughout. The Potency entry with HeLa, in the assay with Hek293T and in the assay on JEG-3 was “inactive” each time.

Take `C[C@]12C=CC(=O)C=C1CC[C@H]1[C@@H]3C[C@@H](O)[C@](O)(C(=O)CO)[C@@]3(C)C[C@H](O)[C@@]12F`: the result in the assay on NIH3T3 was inactive. In addition, the Potency entry with UISO, in the assay with WaGa, with C33A, in the assay with CAOV3, in the assay on CASKI and in the assay on Es-2 was “inactive” in each case. Moreover, the Potency entry in the assay with HeLa, with Hek293T and with JEG-3 was “inactive” each time.

With `C#CCN(C)CCCOc1ccc(Cl)cc1Cl`, the Potency result in the assay with UISO, in the assay on WaGa, in the assay with C33A, in the assay with CAOV3, with CASKI and in the assay on Es-2 was “inactive” each time. Also, the Potency result in the assay with HeLa, in the assay on Hek293T and with JEG-3 was “inactive” throughout.

Regarding `CC1=NS(=O)(=O)c2cc(Cl)ccc2N1`, the result in the assay on NIH3T3 was inactive. Further, the Potency result with UISO, in the assay on WaGa, in the assay on C33A, with CAOV3, in the assay on CASKI and with Es-2 was “inactive” each time. The Potency result in the assay with HeLa, in the assay on Hek293T and in the assay on JEG-3 was “inactive” in each case.

For `O=C(O)CP(=O)(O)O`, the molecule was called inactive with NIH3T3. Besides, the Potency entry with UISO, in the assay with WaGa, with C33A, with CAOV3, with CASKI and in the assay with Es-2 was “inactive” in each case. For the same molecule, the Potency result in the assay with HeLa, with Hek293T and with JEG-3 was “inactive” throughout.

For the molecule `CCCN1C[C@H](CSC)C[C@@H]2c3cccc4[nH]cc(c34)C[C@H]21`, the Potency entry in the assay with UISO, with WaGa, in the assay on C33A, with CAOV3, in the assay on CASKI and in the assay on Es-2 was “inactive” throughout. Moreover, the Potency result with HeLa, with Hek293T and in the assay on JEG-3 was “inactive” throughout.

For `COCCc1ccc(OCC(O)CNC(C)C)cc1` (centres undefined), the result in the assay on NIH3T3 was inactive. Moreover, the Potency result in the assay on UISO, in the assay on WaGa, with C33A, with CAOV3, with CASKI and in the assay with Es-2 was “inactive” each time. Further, the Potency entry in the assay with HeLa, with Hek293T and in the assay with JEG-3 was “inactive” throughout.

`NC(=Nc1ccccc1)Nc1ccccc1`: the outcome in the assay with NIH3T3 was “inactive [at 92 µM]”. Besides, the Potency result with UISO, in the assay on WaGa, in the assay with C33A, in the assay with CAOV3, in the assay with CASKI and with Es-2 was “inactive” throughout. The Potency entry in the assay with HeLa, with Hek293T and in the assay with JEG-3 was “inactive” each time.

Regarding `OCCN1CCN(CCCN2c3ccccc3C=Cc3ccccc32)CC1`, the molecule was called inactive in the assay with NIH3T3. Further, the Potency entry in the assay on UISO, in the assay on C33A, with CAOV3, with CASKI, in the assay with Es-2 and in the assay with HeLa was “inactive” in each case. The Potency entry in the assay on Hek293T and in the assay with JEG-3 was “inactive” throughout.

Consider `CN(C)C(=O)Oc1ccc[n+](C)c1`, for which the result with NIH3T3 was inactive. Moreover, the Potency result with UISO, in the assay with WaGa, with C33A, with CAOV3, in the assay on CASKI and in the assay on Es-2 was “inactive” in each case. Also, the Potency entry in the assay with HeLa, with Hek293T and with JEG-3 was “inactive” throughout.

For the molecule `CCN(Cc1ccncc1)C(=O)C(CO)c1ccccc1` (centres undefined), the Potency entry in the assay with UISO, with WaGa, with C33A, in the assay on CAOV3, with CASKI and in the assay on Es-2 was “inactive” in each case. Moreover, the Potency entry with HeLa, in the assay with Hek293T and with JEG-3 was “inactive” in each case.

As for `CCCCCN(CCCCC)C(=O)C(CCC(=O)O)NC(=O)c1ccc(Cl)c(Cl)c1` (centres undefined), the Potency result in the assay on UISO, in the assay with WaGa, in the assay with C33A, in the assay with CAOV3, in the assay with CASKI and in the assay on Es-2 was “inactive” each time. The Potency result in the assay on HeLa, in the assay on Hek293T and in the assay with JEG-3 was “inactive” in each case.

`NC1=NCC2c3ccccc3Cc3ccccc3N12` (centres undefined): the Potency entry with UISO, in the assay on WaGa, with C33A, in the assay with CAOV3, in the assay on CASKI and in the assay with Es-2 was “inactive” in each case. Also, the Potency result in the assay with HeLa, in the assay with Hek293T and with JEG-3 was “inactive” each time.

Regarding `CCOC(=O)c1cnc2c(cnn2CC)c1NN=C(C)C`, the Potency result with UISO, with WaGa, in the assay with C33A, with CAOV3, in the assay with CASKI and with Es-2 was “inactive” in each case. Moreover, the Potency result with HeLa, with Hek293T and in the assay on JEG-3 was “inactive” throughout.

On to `NC(=O)N1c2ccccc2C=Cc2ccccc21`, for which the Potency result in the assay on UISO, in the assay on WaGa, in the assay on C33A, in the assay with CAOV3, with CASKI and in the assay on Es-2 was “inactive” throughout. Further, the Potency entry in the assay with HeLa, with Hek293T and in the assay with JEG-3 was “inactive” each time.

As to `CCn1ccnc1CC1COc2ccccc2O1` (centres undefined), the Potency result in the assay on UISO, in the assay with WaGa, with C33A, with CAOV3, with CASKI and in the assay on Es-2 was “inactive” throughout. Moreover, the Potency result with HeLa, in the assay with Hek293T and with JEG-3 was “inactive” throughout.

Regarding `FC(F)(F)c1ccccc1-n1ccnc1`, the Potency entry with UISO, with WaGa, in the assay on C33A, in the assay on CAOV3, in the assay on CASKI and in the assay with Es-2 was “inactive” throughout. Moreover, the Potency entry in the assay on HeLa, with Hek293T and in the assay on JEG-3 was “inactive” throughout.
